# From PubChem BioAssay (NCI)
# Compounds without any hit were thinned out: in the full panel of roughly 83,000, 20% have a hit.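 Activity criterion: percent growth below 10, measured after cells in 96-well plates were exposed to a single compound concentration for 48 hours.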 Calls of active or inactive are those of the source.
# System: MDA-MB-468 breast
# Experiment: NCI-60 one-dose screen, 48 h (100 = growth as untreated, 0 = no growth, -100 = all killed)
# Conditions: 10 µM unless noted
row,SMILES,growth
1,C#COc1cccc(Nc2ncnc3cc(NC(=O)CF)ccc23)c1,80.2% [6.25 µM] (inactive)
2,O=C(O)CNC(=O)c1ccccc1,122% (inactive)
3,Oc1c(I)cc(I)cc1I,102% (inactive)
4,CC1=C(CCCOC(=O)[C@H](N)CC(C)C)C2=C(C)C3(CC3)[C@@](C)(O)C(=O)C2=C1,-61.5% (active)
5,O=Cc1cn(Cc2ccc(Cl)cc2)c2ccccc12,-45% (active)
6,CC(C)N=C(NC(C)C)N1CC1,118% (inactive)
7,CC1=C(CCCOC(=O)CN)C2=C(C)C3(CC3)[C@@](C)(O)C(=O)C2=C1,20.2% (inactive)
8,CSc1cc(/C=C(\C)[C@@H]2C[C@@H]3O[C@]3(C)CCC[C@H](C)[C@H](O)[C@@H](C)C(=O)C(C)(C)[C@@H](O)CC(=O)O2)n(CCNC(=O)OC(C)(C)C)n1,66% (inactive)
9,C/C=C(\C)C(=O)O[C@@H]1C(O)[C@H]2OC(COC(=O)CCC(=O)CCCCCC[C@H](CCCCC)O[C@@H]3OC(C)[C@H](OC(C)=O)C(O)[C@H]3O2)[C@H]1OC(=O)/C=C/c1ccccc1 (stereo not given in full),-8.84% (active)
10,N#CC(N)c1ccccc1 (stereo not given),98.9% (inactive)
11,COc1cc([C@@H]2c3cc4c(c(O)c3C[C@H]3COC(=O)[C@@H]32)OCO4)cc(OC)c1OC,5.12% (active)
12,Oc1ccc(Br)cc1CN1CCN(Cc2ccc(Cl)cc2)CC1,95.9% (inactive)
13,Oc1ccccc1C=NCCN=Cc1ccccc1O,107% (inactive)
14,O=C(O)CNCP(=O)(O)O,102% (inactive)
15,CNC(=O)Oc1cccc(OC)c1,106% (inactive)
16,O=C1c2ccccc2C(=O)C(Cl)C1Cl (stereo not given),-89.9% (active)
17,CN1CC(=O)N(O)C1(C)c1cccnc1 (stereo not given),94.8% (inactive)
18,Cc1ccc(NC2=N[C@]34CC(=O)CC[C@]3(C)[C@H]3CC[C@]5(C)C(=O)CC[C@H]5[C@@H]3C[C@@H]4S2)c(C)c1,17% (inactive)
19,O=C(Nc1ccc(Cl)cc1)Nc1nccs1,16.4% (inactive)
20,C[CH2][Sn]([Cl])([Cl])[CH2]C.Oc1ccccc1C=NCCN=Cc1ccccc1O,103% (inactive)

row,SMILES,growth
1,CCOP(=O)(NC)OCC,94.2% (inactive)
2,Oc1cc[c]([Hg][Cl])cc1,93.6% (inactive)
3,COc1ccc(OC)c(/C=C/[N+](=O)[O-])c1,-59.3% (active)
4,O=C(O)C1C(C(=O)O)C2(Cl)C(Cl)=C(Cl)C1(Cl)C2(Cl)Cl.[Hg] (stereo not given),58.4% (inactive)
5,COc1ccc(N(CC(=O)NCCC[Te]c2ccccc2)C(=O)CCSC2=C(C)C(=O)c3ccccc3C2=O)cc1,-58.1% (active)
6,CC1=C(C)C(=O)O[C@@H]([C@](C)(O)[C@]2(O)CC[C@@]3(O)[C@@H]4C[C@H]5O[C@]56CC=CC(=O)[C@]6(C)[C@H]4CC[C@]23C)C1,-26.3% (active)
7,CC(=O)OC1CCC2C3CCC4=C/C(=N/OC(=O)c5ccc(N(CCCl)CCCl)cc5)CCC4(C)C3CC(C)C12 (stereo not given),67.2% (inactive)
8,C=CC[Se]C(=O)c1ccccc1OC(C)=O,-16.6% (active)
9,CCN1C(=O)NC(=O)C(C)(N2C(=O)c3c(F)c(F)c(F)c(F)c3C2=O)C1=O (stereo not given),-6.73% (active)
10,COc1ccc2c(ccc3oc([N+](=O)[O-])cc32)c1,-57.8% (active)
11,CC[C@H](C)[C@H](NC(=O)[C@H]1CCCCN1C)C(=O)N(C)[C@H](C[C@@H](OC(C)=O)c1nc(C(=O)N[C@@H](Cc2ccccc2)C[C@H](C)C(=O)OC)cs1)C(C)C,-7.99% (active)
12,Cc1c(C)c([N+](=O)[O-])c(C)c(C)c1[N+](=O)[O-],95.2% (inactive)
13,C/C(CC(C)(C)N1CC1)=N\NC(=O)Nc1cccc2ccccc12,-2.46% (active)
14,COC(=O)[C@@]1(C)CC[C@]2(C)CC[C@]3(C)C4=CC(=O)c5c(cc(O)c(O)c5C)[C@]4(C)CC[C@@]3(C)[C@@H]2C1,30.1% (inactive)
15,CCN1C(=O)CC(=O)N(CC)C1=S,93.1% (inactive)
16,N#CCC(=O)c1ccccc1,6.35% (active)
17,CC(=O)Nc1nc2c(s1)C1=CC[C@H]3[C@@H]4CC[C@H](OC(C)=O)[C@@]4(C)CC[C@@H]3[C@@]1(C)CC2,55.7% (inactive)
18,CNC(=O)Oc1ccc(C(C)(C)C)cc1OC(=O)NC,88.4% (inactive)
19,O=C1C2CC=CCC2C(=O)N1SC(Cl)(Cl)Cl (stereo not given),103% (inactive)
20,O=C(NCCNC(=O)c1ccc([As](O)O)cc1)c1ccc([As](O)O)cc1,82.2% (inactive)
